Source: PubChem BioAssay
Calls of active or inactive are those of the source.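 Rule for the calls, unless noted: active = inhibition of the reporter signal at or above 50%; inactive = inhibition below 50%.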

Tests used:
[1] = inhibitors of TNFa-induced NFkB p65 translocation, primary screen, imaging, HUVEC, MLSMR starter and 10KST1 sets (AID 438;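 active = inhibition above 20% together with a positive visual image hit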;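 note: compound added about 3h40 before a 20 min TNFalpha stimulation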;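 for inhibition: signal is the nuclear over cytoplasmic p65 intensity ratio per well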); conditions: HUVEC TNFa-induced p65 nuclear translocation; cell count: measured here: nuclei count (cytotoxicity indicator), at 2.08 µM; inhibition: at 2 µM, stronger effect = higher value, 0% TNFa-plus-vehicle, 100% no-TNFa wells
[2] = inhibitors of mutant huntingtin aggregation, primary screen, imaging, exon1htt(103Q)mCFP cells, high-content imaging (AID 483;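 active = visual image review flags a hit and inhibition of aggregation exceeds 20%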;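 note: compound exposure lasted 3 days before fixation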;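 for nuclei count: percent of the per-plate median nuclei count of sample wells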); conditions: exon1htt(103Q)mCFP cell line, aggregate imaging, at 2 µM; inhibition of aggregation: stronger effect = higher value; nuclei count: measured here: cell count, toxicity
[3] = inhibitors of E-selectin induction by TNFa, primary screen, imaging, HUVEC, immunofluorescence, MLSMR starter and 10KST1 sets (AID 487;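 active = visually confirmed hit in the image check and inhibition above 20%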;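 for inhibition: signal is fraction of cell area covered by stained E-selectin grains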;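 for nuclei count: 100% = median nuclei count of all wells on the same plate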); conditions: HUVEC TNFalpha-induced E-selectin immunofluorescence imaging, at 2 µM; inhibition: stronger effect = higher value; nuclei count: measured here: cell number, toxicity
[4] = molecular target: Voltage-gated potassium channel subunit beta-2 (Rattus norvegicus) (UniProt P62483); experiment: KvBeta enzyme negative modulators, primary screen, biochemical, NADPH fluorescence (AID 622;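 active = fluorescence slope higher than the sample average by over 3 SD, cut at about -0.22 in these data, passing the limit was not always enough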;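 note: slope of raw intensity against log time taken from 70 to 1610 s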); conditions: recombinant KvBeta, 4-cyanobenzaldehyde reduction, at 10 µM, stronger effect = higher value
Chain of Voltage-gated potassium channel subunit beta-2 (Rattus norvegicus) (P62483 whole entry, looked up): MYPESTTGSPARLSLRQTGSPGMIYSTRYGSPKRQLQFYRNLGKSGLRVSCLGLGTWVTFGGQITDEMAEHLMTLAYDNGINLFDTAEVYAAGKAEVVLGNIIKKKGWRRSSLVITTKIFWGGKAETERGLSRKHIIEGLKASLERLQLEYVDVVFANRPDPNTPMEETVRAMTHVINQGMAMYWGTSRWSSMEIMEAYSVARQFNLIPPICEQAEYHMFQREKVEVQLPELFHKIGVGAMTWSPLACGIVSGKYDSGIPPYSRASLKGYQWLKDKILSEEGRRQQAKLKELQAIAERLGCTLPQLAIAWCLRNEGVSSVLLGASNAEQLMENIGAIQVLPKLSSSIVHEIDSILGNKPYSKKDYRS

[5] = molecular target: Voltage-gated potassium channel subunit beta-2 (Rattus norvegicus) (UniProt P62483); experiment: KvBeta positive modulators, primary screen, biochemical, NADPH fluorescence (AID 623;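 active = NADPH fluorescence slope more negative than the mean of all samples by about 3 SD, 99.7% confidence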;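 note: fluorescence intensity change per second fitted from 20 to 320 s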); conditions: Recombinant KvBeta, NADPH fluorescence decrease slope, 10 min; at 10 µM; stronger effect = lower value
[6] = molecular target: Alpha-2C adrenergic receptor (Homo sapiens) (UniProt P18825); experiment: modulators of alpha2C/GIRK thallium flux, primary screen, cell-based, HEK293 alpha2C/GIRK1/2 (AID 624;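 active = fluorescence slope after compound addition differing from the mean of all screened samples at 99.7% confidence, in either direction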;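 note: slope of fluorescence ratio to pre-addition baseline per second over 15 to 24 s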); conditions: thallium flux BTC fluorescence, at 10 µM, actives lie on both sides
Chain of Alpha-2C adrenergic receptor (Homo sapiens) (P18825 whole entry, looked up): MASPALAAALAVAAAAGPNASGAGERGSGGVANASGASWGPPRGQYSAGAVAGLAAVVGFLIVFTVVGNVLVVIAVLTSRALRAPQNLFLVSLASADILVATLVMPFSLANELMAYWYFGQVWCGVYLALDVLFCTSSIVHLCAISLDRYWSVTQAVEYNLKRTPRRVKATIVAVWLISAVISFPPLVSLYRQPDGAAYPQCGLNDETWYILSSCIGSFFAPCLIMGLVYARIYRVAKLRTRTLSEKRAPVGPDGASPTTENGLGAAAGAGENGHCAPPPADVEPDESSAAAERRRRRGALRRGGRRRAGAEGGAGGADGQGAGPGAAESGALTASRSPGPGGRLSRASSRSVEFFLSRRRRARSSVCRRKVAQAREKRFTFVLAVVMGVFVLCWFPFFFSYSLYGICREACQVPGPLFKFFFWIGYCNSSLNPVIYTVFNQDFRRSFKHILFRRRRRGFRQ

[7] = inhibitors of Sendai virus-induced IRF3 signaling, primary screen, TLR/RLR signaling modifier project, cell-based, Sendai virus stimulus, luciferase, 10K MLSCN set (AID 602276;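 active = inhibition at or above 50% at 10 µM; inactive = inhibition below 50%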;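 note: firefly luciferase from ISG56 promoter only with Renilla not read in this screen; 0% = Sendai virus plus DMSO and 100% = medium plus DMSO without virus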); conditions: HEK293 RL24 IRF3 luciferase reporter, at 10 µM, stronger effect = higher value
[8] = inhibitors of poly I:C-induced TLR3 signaling, primary screen, cell-based, poly I:C stimulus, luciferase, 10K MLSCN set (AID 602277); conditions: HEK293-TLR3 RL24 IRF3 luciferase reporter, at 10 µM, stronger effect = higher value

SMILES	cell count [1]	inhibition [1]	inhibition of aggregation [2]	nuclei count [2]	inhibition [3]	nuclei count [3]	fluorescence slope [4]	NADPH fluorescence slope [5]	slope [6]	inhibition [7]	inhibition [8]
CCC(=O)Nc1cc(C)c(NC(=O)C23CC4CC(CC(C4)C2)C3)cn1	391	5.2% (inactive)	1% (inactive)	98.8%	-11.3% (inactive)	102%	-0.479 (inactive)	-3.3e-05 (inactive)	0.00598 (inactive)	1.14% (inactive)	18.1% (inactive)
CC(C)CNS(=O)(=O)c1ccc(CCC(=O)NCc2ccco2)cc1	572	33.1% (active)	7% (inactive)	85%	-57.5% (inactive)	137%	-0.511 (inactive)	1.9e-05 (inactive)	0.00549 (inactive)	11.1% (inactive)	14.7% (inactive)
CC1Cc2ccccc2N1C(=O)COC(=O)Cn1nnc(-c2ccccc2)n1 (stereo not drawn)	543	-9% (inactive)	-4.6% (inactive)	96.1%	-39.7% (inactive)	123%	-0.583 (inactive)	-4e-05 (inactive)	0.00555 (inactive)	11% (inactive)	34.2% (inactive)
O=c1c2ccccc2nc(SCc2nc(-c3ccccc3)no2)n1-c1ccc(F)cc1	719	-5.5% (inactive)	-12.6% (inactive)	128%	-58.2% (inactive)	114%	-0.538 (inactive)	-3.3e-05 (inactive)	0.00951 (inactive)	13.8% (inactive)	39.7% (inactive)
Cc1ccc(C)c(N2CCN(CCCNC(=O)Cn3cc4c(n3)CCC(C)C4)CC2)c1 (stereo not drawn)	554	9.9% (inactive)	-8.9% (inactive)	90.9%	29.9% (inactive)	106%	-0.574 (inactive)	-2.4e-05 (inactive)	0.00559 (inactive)	13.6% (inactive)	41% (inactive)
CCCc1[nH]nc2c1C(c1cn[nH]c1-c1ccc(F)cc1)C(C#N)=C(N)O2 (stereo not drawn)	438	-8.3% (inactive)	11.7% (inactive)	89.8%	-43.7% (inactive)	137%	-0.38 (inactive)	-0.000105 (inactive)	0.00672 (inactive)	18.7% (inactive)	23.5% (inactive)
NC(=O)c1c(NC(=O)Cc2cccs2)sc2c1CCC2	537	-17.1% (inactive)	12.6% (inactive)	109%	-43% (inactive)	150%	-0.483 (inactive)	-6.1e-05 (inactive)	0.00572 (inactive)	-14.3% (inactive)	-35.7% (inactive)
Cc1ccc(C)c(N2CCN(Cc3nnnn3C3CCCCC3)CC2)c1	458	-4.4% (inactive)	-7.6% (inactive)	123%	-49.3% (inactive)	112%	-0.626 (inactive)	-2.5e-05 (inactive)	0.00597 (inactive)	11.6% (inactive)	34.8% (inactive)
COc1ccc(N2CCN(C(=O)CCNS(=O)(=O)c3ccc(Br)s3)CC2)cc1	338	2.9% (inactive)	-0.1% (inactive)	101%	-297% (inactive)	108%	-0.423 (inactive)	-0.000118 (inactive)	0.00529 (inactive)	7.87% (inactive)	12.4% (inactive)
Nc1ccc(-n2c(N)c(C(=O)NCc3ccc4c(c3)OCO4)c3nc4ccccc4nc32)cc1	334	-17.4% (inactive)	16.7% (inactive)	93.9%	-16.4% (inactive)	117%	-0.476 (inactive)	-3e-05 (inactive)	0.00435 (inactive)	20.1% (inactive)	3.26% (inactive)
Cn1c(C(=O)NCCCN2CCN(c3ccc(F)cc3)CC2)cc2c(=O)n(C)c3ccccc3c21	655	1.1% (inactive)	6.5% (inactive)	107%	-73.4% (inactive)	118%	-0.42 (inactive)	-6.1e-05 (inactive)	0.00607 (inactive)	6.19% (inactive)	39.1% (inactive)
CCOC(=O)c1cccc(NC(=O)CSc2nnc(C3CCCCC3)n2C)c1	291	-10.5% (inactive)	7.3% (inactive)	117%	18% (inactive)	113%	-0.586 (inactive)	-3.6e-05 (inactive)	0.00599 (inactive)	12.9% (inactive)	17.5% (inactive)
CCOC(=O)N1CCC(n2c(SCC(=O)NCc3ccco3)nc3ccsc3c2=O)CC1	729	3.4% (inactive)	2.8% (inactive)	97.8%	-97.7% (inactive)	118%	-0.386 (inactive)	-2.9e-05 (inactive)	0.00588 (inactive)	4.14% (inactive)	23.6% (inactive)
O=C1c2ccccc2-c2ccc(C(=O)N3CCOCC3)cc21	623	-4.1% (inactive)	-6.2% (inactive)	81.1%	-103% (inactive)	101%	-0.235 (inactive)	-1.8e-05 (inactive)	0.00393 (inactive)	5.8% (inactive)	-1.97% (inactive)
CCOC(=O)C1CCN(C(=O)CN(Cc2ccccc2)S(C)(=O)=O)CC1	370	2.3% (inactive)	-32.7% (inactive)	102%	-78.2% (inactive)	115%	-0.422 (inactive)	-5.7e-05 (inactive)	0.00496 (inactive)	10% (inactive)	7.77% (inactive)
CCSc1nnc(N2C(=O)CC(c3ccsc3)C3=C2CC(C)(C)CC3=O)s1 (stereo not drawn)	558	0% (inactive)	4.8% (inactive)	109%	-46.6% (inactive)	115%	-0.55 (inactive)	-4.6e-05 (inactive)	0.00599 (inactive)	11.7% (inactive)	35.7% (inactive)
O=C(NCCc1ccccc1)C1CCCN(S(=O)(=O)c2cccs2)C1 (stereo not drawn)	901	6.9% (inactive)	-17.3% (inactive)	111%	-27.2% (inactive)	115%	-0.571 (inactive)	-2.3e-05 (inactive)	0.00585 (inactive)	10.2% (inactive)	23.9% (inactive)
CC(C)(C)NC(=O)Cn1nnnc1-c1nonc1N	433	9.2% (inactive)	-5.9% (inactive)	120%	-94.7% (inactive)	120%	-0.618 (inactive)	-4.6e-05 (inactive)	0.00302 (inactive)	-5.7% (inactive)	-10.1% (inactive)
CC(Oc1ccccc1)C(=O)Nc1ccc(S(=O)(=O)NCC2CCCO2)cc1 (stereo not drawn)	377	5% (inactive)	17.7% (inactive)	81.9%	-84.8% (inactive)	99.2%	-0.411 (inactive)	1.4e-05 (inactive)	0.00888 (inactive)	20.7% (inactive)	98.9% (active)
COC(=O)Cn1c(CN2CCOCC2)nc2c1c(=O)n(C)c(=O)n2C	666	-18.4% (inactive)	6.2% (inactive)	95.4%	-0.7% (inactive)	114%	-0.418 (inactive)	-5.7e-05 (inactive)	0.00632 (inactive)	6.17% (inactive)	32.9% (inactive)
Cc1cccc(NC(=O)c2cnc3sccn3c2=O)n1	613	-1.9% (inactive)	-0.7% (inactive)	115%	-24.4% (inactive)	109%	-0.604 (inactive)	5e-07 (inactive)	0.00666 (inactive)	-25.6% (inactive)	-61.7% (inactive)
Cc1cc2c(cc(C(=O)OCC(=O)NCc3cccs3)n2C(C)C)o1	379	9.9% (inactive)	7.7% (inactive)	106%	-156% (inactive)	95.3%	-0.586 (inactive)	-5.1e-05 (inactive)	0.00376 (inactive)	20.7% (inactive)	77.6% (active)
CC(=O)N1CCN(S(=O)(=O)c2ccc(S(=O)(=O)NC3CC3)cc2)CC1	716	-8.1% (inactive)	0.7% (inactive)	99.7%	33.9% (inactive)	112%	-0.444 (inactive)	-2.2e-05 (inactive)	0.00506 (inactive)	18.5% (inactive)	18% (inactive)
O=C(NCCSCc1ccco1)Nc1cccc(Cl)c1	502	3.6% (inactive)	-7.7% (inactive)	99.9%	-67.4% (inactive)	115%	-0.673 (inactive)	1.6e-05 (inactive)	0.0115 (inactive)	2.33% (inactive)	-54.8% (inactive)
COc1ccc(C)cc1NC(=O)CCN1CCCC1	257	-1.2% (inactive)	7.8% (inactive)	87.6%	6.5% (inactive)	109%	-0.442 (inactive)	-3.8e-06 (inactive)	0.00559 (inactive)	15.3% (inactive)	16.2% (inactive)
CCC(=O)Nc1cc(C(=O)NCC2CCCN2CC)c(OC)cc1N(C)C (stereo not drawn)	448	-0.5% (inactive)	-23.1% (inactive)	98.8%	-37.7% (inactive)	104%	-0.525 (inactive)	1.6e-05 (inactive)	0.00562 (inactive)	0.262% (inactive)	6.05% (inactive)
Cc1cc(Cl)ccc1NC(=O)CSc1nnc(Cc2cccs2)n1Cc1ccco1	270	-4.3% (inactive)	27.5% (inactive)	74.6%	-32.8% (inactive)	102%	-0.494 (inactive)	-5e-05 (inactive)	0.00645 (inactive)	17.4% (inactive)	32.2% (inactive)
O=C(Nc1ccc2c(c1)OCCO2)c1cnc2n(c1=O)CCS2	550	-2.3% (inactive)	9.3% (inactive)	78.2%	-8.2% (inactive)	98.4%	-0.57 (inactive)	-5.8e-06 (inactive)	0.00627 (inactive)	-79.9% (inactive)	-177% (inactive)
